# Assay results reported in PubChem BioAssay (EPA / NIEHS).
# Records with an inconclusive call do not appear. Calls of active or inactive are those of the source. Rule for the calls, unless noted: active = hit-call score of the fitted dose curve at least 0.9, where 1 is the maximum; inconclusive = response in the unintended direction; inactive = score below 0.9.
# What was measured:
# [1] = ATG_ERE_CIS: Attagene CIS-FACTORIAL HepG2 Assay for Estrogen Response Element (ERE) (AID 2282940; active = hit-call score of the fitted dose curve at least 0.9, where 1 is the maximum; inactive = score below 0.9); conditions: HepG2 ERE cis-reporter, Attagene RNA transcript; actives raise or lower the signal
# Outline: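 After 24 h compound treatment, RNA from transfected HepG2 cells was reverse-transcribed, reporter cDNA PCR-amplified, FAM-labelled, HpaI-cut and resolved by capillary electrophoresis. ERE-driven cis reporter transcripts reflect endogenous factors; gain or loss scored against DMSO.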
# [2] = molecular target: Bile acid receptor (Homo sapiens) (UniProt Q96RI1); assay: ATG_IR1_CIS: Attagene CIS-FACTORIAL HepG2 Assay for human Nuclear Receptor Subfamily 1 Group H Member 4 (NR1H4), IR1 submotif (AID 2282946; active = hit-call score of the fitted dose curve at least 0.9, where 1 is the maximum; inactive = score below 0.9); conditions: IR1 reporter transcription, actives raise or lower the signal
# Outline: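 Transient MRTU transfection, HepG2; 24 h dosing; RNA → RT-PCR → 6-FAM primer extension → HpaI digest → capillary electrophoresis fluorescence. Gain/loss of signal fitted relative to DMSO.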
# [3] = molecular target: Nuclear receptor subfamily 1 group I member 3 (Homo sapiens) (UniProt Q14994); assay: ATG_CAR_TRANS: Attagene TRANS-FACTORIAL HepG2 Assay for human Constitutive Androstane Receptor (CAR) (AID 2282969); conditions: HepG2 Attagene TRANS-FACTORIAL CAR reporter;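 note: activators raise reporter mRNA above DMSO so AC50 marks induction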
# Outline: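 HepG2 cells transiently transfected with multiplexed GAL4-UAS reporter units expressing chimeric NR-Gal4 proteins; compound exposure 24 h. Reporter mRNA measured by RT-PCR, 6-FAM labelling, HpaI digestion and capillary electrophoresis; gain-of-signal fitted against DMSO baseline.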
# [4] = molecular target: Oxysterols receptor LXR-beta (Homo sapiens) (UniProt P55055); assay: ATG_LXRb_TRANS: Attagene TRANS-FACTORIAL HepG2 Assay for human Liver X Receptor beta (LXRb) (AID 2282981); conditions: HepG2 Attagene TRANS GAL4-LXRb reporter, mRNA
# Outline: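 HepG2 cells transiently transfected with multiple reporter transcription units carrying chimeric NR-Gal4 proteins acting on GAL4-UAS reporters; compound exposure 24 h. Reporter mRNA quantified by RT-PCR, 6-FAM labelling, HpaI digestion and capillary electrophoresis; gain of signal versus DMSO.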
# [5] = molecular target: Hepatocyte nuclear factor 4-alpha (Homo sapiens) (UniProt P41235); assay: ATG_HNF4a_TRANS: Attagene TRANS-FACTORIAL HepG2 Assay for human Hepatocyte Nuclear Factor 4 alpha (HNF4a) (AID 2282982); conditions: HepG2 HNF4a transactivation reporter, mRNA readout
# Outline: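 HepG2 cells transiently transfected with multiplexed GAL4-UAS reporter units responsive to chimeric NR-GAL4 proteins; compound exposure 24 h. Reporter mRNA quantified by RT-PCR, 6-FAM labelling, HpaI digestion and capillary electrophoresis; gain of signal versus DMSO baseline.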
# [6] = molecular target: human RAR-related Orphan Receptor beta (RORb), RORB (gene 6096) (UniProt Q92753); assay: ATG_RORb_TRANS: Attagene TRANS-FACTORIAL HepG2 Assay for human RAR-related Orphan Receptor beta (RORb) (AID 2283010)
# Outline: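 HepG2 cells were transiently transfected with multiplexed GAL4-UAS reporter units expressing chimeric nuclear receptor–GAL4 proteins, then dosed for 24 h. Reporter mRNA was quantified by RT-PCR with fluorescent labelling and capillary electrophoresis; gain of signal was fitted relative to DMSO.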
# [7] = molecular target: human Peroxisome Proliferator-activated Receptor delta (PPARd), PPARD (gene 5467) (UniProt Q03181); assay: ATG_PPARd_TRANS: Attagene TRANS-FACTORIAL HepG2 Assay for human Peroxisome Proliferator-activated Receptor delta (PPARd) (AID 2283002)
# Outline: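 HepG2 cells transiently transfected with multiplexed GAL4-UAS reporter units and exogenous chimeric NR-Gal4 proteins; 24 h compound exposure. Reporter mRNA measured by RT-PCR, 6-FAM labelling, HpaI digestion and capillary electrophoresis; gain of signal versus DMSO.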
# [8] = molecular target: human RAR-related Orphan Receptor gamma (RORg), RORC (gene 6097) (UniProt P51449); assay: ATG_RORg_TRANS: Attagene TRANS-FACTORIAL HepG2 Assay for human RAR-related Orphan Receptor gamma (RORg) (AID 2283011)
# Outline: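 HepG2 cells transiently transfected with GAL4-UAS reporter units and chimeric RORg-Gal4 construct; after 24 h chemical exposure, reporter mRNA measured by RT-PCR with fluorescent capillary electrophoresis, gain of signal fitted against DMSO.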
# [9] = ATG_XTT_Cytotoxicity: Cytotoxicity Assessment in the Attagene TRANS-FACTORIAL HepG2 Assay (AID 2283584)
# Outline: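 HepG2 cells transiently transfected with GAL4-UAS multiple reporter units, dosed 24 h; cytotoxicity read by XTT as loss of signal versus DMSO baseline.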
# [10] = molecular target: Cellular tumor antigen p53 (Homo sapiens) (UniProt P04637); assay: TOX21_p53_BLA_p2_ratio: Tox21 HCT-116 p53 Agonism Beta-lactamase Assay, Ratio, Phase 2 (AID 2283592)
# Outline: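 HCT-116 cells with p53-responsive beta-lactamase reporter, 4000 cells/well, preincubated 5 h, then compound in DMSO (217-fold dilution) for 16 h at 37C. CCF4-AM substrate 2 h at room temperature; 460/530 nm emission ratio fitted upward versus DMSO.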
# [11] = TOX21_p53_BLA_p3_viability: Viability Assessment in the Tox21 HCT-116 p53 Agonism Beta-lactamase Assay, Phase 3 (AID 2283593);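 note: cells exposed to compound for 16 h before reading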
# Outline: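 HCT-116 cells (4000/well) rested 5 h at 37C, then got DMSO compounds by pin tool (217-fold dilution) for 16 h at 37C, 5% CO2. After the bla read, CellTiter-Glo was added and luminescence read at 30 min, room temperature.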
# [12] = molecular target: Cellular tumor antigen p53 (Homo sapiens) (UniProt P04637); assay: TOX21_p53_BLA_p3_ratio: Tox21 HCT-116 p53 Agonism Beta-lactamase Assay, Ratio, Phase 3 (AID 2283596)
# Outline: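 HCT116 p53-bla cells (4000/well) given compound in DMSO (217-fold dilution) after 5 h, incubated 16 h at 37C. CCF4-AM substrate 2 h at room temperature; 460/530 nm emission ratio, gain fitted against DMSO.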
# [13] = TOX21_p53_BLA_p4_viability: Viability Assessment in the Tox21 HCT-116 p53 Agonism Beta-lactamase Assay, Phase 4 (AID 2283597);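 note: hits lower the luminescence signal meaning cytotoxicity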
# Outline: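 HCT-116 p53-bla cells, 4000/well, dosed after 5 h attachment and incubated 16 h at 37 °C, 5% CO2. Viability from CellTiter-Glo ATP luminescence after 30 min at room temperature, taken after the beta-lactamase read; loss of signal indicates cytotoxicity.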
# [14] = molecular target: Cellular tumor antigen p53 (Homo sapiens) (UniProt P04637); assay: TOX21_p53_BLA_p4_ratio: Tox21 HCT-116 p53 Agonism Beta-lactamase Assay, Ratio, Phase 4 (AID 2283601)
# Outline: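 HCT116 cells carrying an inducible beta-lactamase reporter were plated at 4000 cells/well, rested 5 h, then exposed to compounds in DMSO (217-fold dilution) for 16 h at 37C. CCF4-AM substrate was loaded 2 h at room temperature; 460/530 nm emission ratio scored gain-of-signal versus DMSO.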
# [15] = CCTE_Harrill_HTTr_CellCount_MCF7: CCTE's Cell Proliferation Assessment for the High-Throughput Transcriptomics (HTTr) Platform, Harrill Lab (AID 2284012);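 note: cells exposed to compound for six hours; intended direction is loss of nuclei count meaning fewer cells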
# Outline: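 MCF-7 cells were exposed for 6 h to an eight-point dilution series; Hoechst-labeled nuclei were counted by high content imaging. Curves were fitted bidirectionally against DMSO as negative control and baseline, with signal loss indicating reduced cell count.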
# [16] = molecular target: Glucocorticoid receptor (Homo sapiens) (UniProt P04150); assay: ATG_GR_TRANS: Attagene TRANS-FACTORIAL HepG2 Assay for human Glucocorticoid Receptor (GR) (AID 2282978); conditions: HepG2 Attagene TRANS GR reporter, mRNA transcription;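 note: activators score as hits since higher reporter transcript over DMSO is fitted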
# Outline: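 HepG2 cells transiently transfected with GAL4-UAS reporter units and exogenous GR-Gal4 chimera, dosed 24 h. Reporter mRNA by RT-PCR, FAM labeling, HpaI digest and capillary electrophoresis; gain-of-signal fit versus DMSO.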
# [17] = TOX21_p53_BLA_p2_viability: Viability Assessment in the Tox21 HCT-116 p53 Agonism Beta-lactamase Assay, Phase 2 (AID 2283591);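 note: compound exposure lasted 16 h at 37 °C; actives lower the ATP signal meaning cytotoxicity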
# Outline: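 HCT-116 p53-bla cells (4000/well) rested 5 h at 37C, then received compounds in DMSO (217-fold dilution) for 16 h at 37C, 5% CO2. After the CCF4 read, CellTiter-Glo was added; ATP luminescence was read after 30 min at room temperature.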
# [18] = molecular target: Cellular tumor antigen p53 (Homo sapiens) (UniProt P04637); assay: TOX21_p53_BLA_p5_ratio: Tox21 HCT-116 p53 Agonism Beta-lactamase Assay, Ratio, Phase 5 (AID 2283599)
# Outline: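 HCT-116 cells carrying a p53-inducible beta-lactamase reporter were seeded at 4000 cells/well and dosed after 5 h with compound in DMSO (217-fold dilution). After 16 h at 37C, CCF4-AM substrate was added for 2 h, and the 460/530 nm emission ratio was scored as gain-of-signal versus DMSO.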
# [19] = molecular target: Oxysterols receptor LXR-alpha (Homo sapiens) (UniProt Q13133); assay: ATG_LXRa_TRANS: Attagene TRANS-FACTORIAL HepG2 Assay for human Liver X Receptor alpha (LXRa) (AID 2282980); conditions: HepG2 Attagene TRANS reporter, LXRa transactivation
# Outline: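 HepG2 cells transiently transfected with GAL4-UAS reporter units for chimeric NR-Gal4 proteins, exposed to chemicals for 24 h. Reporter mRNA quantified by RT-PCR and capillary electrophoresis; gain of signal fitted relative to DMSO.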
# [20] = ACEA_ER_AUC_viability: ACEA Biosciences xCELLigence Real-Time Cell Analysis on Estrogen Receptor Agonism for Viability (AID 2283782);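 note: continuous compound exposure with impedance area under curve over 80 h; hit means loss of impedance signal meaning reduced cell growth or viability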
# Outline: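 T-47D human breast cells in phenol red-free RPMI1640 with 10% charcoal-stripped FBS were dosed with an 8-point 1:4 dilution series from 100 uM top final concentration, in duplicate. Impedance-based growth was followed for 80 h; AUC analysed versus DMSO.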
# Chain of Nuclear receptor subfamily 1 group I member 3 (Homo sapiens) (Q14994 whole entry, looked up, the tested form may be a part): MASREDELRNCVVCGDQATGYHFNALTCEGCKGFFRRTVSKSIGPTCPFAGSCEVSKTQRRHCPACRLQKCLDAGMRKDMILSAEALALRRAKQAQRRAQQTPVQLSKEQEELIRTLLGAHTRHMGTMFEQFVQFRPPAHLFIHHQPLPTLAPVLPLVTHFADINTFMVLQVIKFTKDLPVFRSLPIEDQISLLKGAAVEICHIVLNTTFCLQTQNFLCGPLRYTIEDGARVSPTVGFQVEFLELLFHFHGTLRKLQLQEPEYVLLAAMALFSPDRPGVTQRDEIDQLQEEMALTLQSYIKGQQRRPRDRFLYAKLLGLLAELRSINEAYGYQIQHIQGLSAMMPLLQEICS
# Chain of human RAR-related Orphan Receptor gamma (RORg), RORC (gene 6097) (P51449 whole entry, looked up, the tested form may be a part): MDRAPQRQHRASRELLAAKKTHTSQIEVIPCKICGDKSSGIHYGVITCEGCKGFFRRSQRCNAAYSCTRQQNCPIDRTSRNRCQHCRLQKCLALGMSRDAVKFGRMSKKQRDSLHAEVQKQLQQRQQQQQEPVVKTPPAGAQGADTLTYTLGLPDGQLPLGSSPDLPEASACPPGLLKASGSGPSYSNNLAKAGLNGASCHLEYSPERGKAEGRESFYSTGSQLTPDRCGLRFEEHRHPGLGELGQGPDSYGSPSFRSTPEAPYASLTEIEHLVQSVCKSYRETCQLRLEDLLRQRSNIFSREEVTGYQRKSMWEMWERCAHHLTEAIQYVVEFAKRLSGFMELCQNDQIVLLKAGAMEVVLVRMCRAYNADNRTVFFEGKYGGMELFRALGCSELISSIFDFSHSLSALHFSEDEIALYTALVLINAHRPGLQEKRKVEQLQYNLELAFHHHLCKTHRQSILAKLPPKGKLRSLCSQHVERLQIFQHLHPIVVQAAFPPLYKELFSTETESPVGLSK
# Chain of Oxysterols receptor LXR-beta (Homo sapiens) (P55055 whole entry, looked up, the tested form may be a part): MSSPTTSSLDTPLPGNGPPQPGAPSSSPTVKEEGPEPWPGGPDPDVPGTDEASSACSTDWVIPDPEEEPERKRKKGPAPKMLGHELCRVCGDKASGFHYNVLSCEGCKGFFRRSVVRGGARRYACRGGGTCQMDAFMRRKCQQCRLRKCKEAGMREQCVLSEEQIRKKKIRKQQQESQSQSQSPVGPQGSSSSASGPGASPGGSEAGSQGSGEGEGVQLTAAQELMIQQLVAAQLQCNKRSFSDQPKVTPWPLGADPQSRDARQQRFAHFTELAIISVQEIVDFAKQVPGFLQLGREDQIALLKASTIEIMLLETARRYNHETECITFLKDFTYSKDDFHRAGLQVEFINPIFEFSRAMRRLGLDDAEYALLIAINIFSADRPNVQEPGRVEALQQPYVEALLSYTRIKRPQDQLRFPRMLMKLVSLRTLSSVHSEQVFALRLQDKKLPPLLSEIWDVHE
# Chain of human RAR-related Orphan Receptor beta (RORb), RORB (gene 6096) (Q92753 whole entry, looked up, the tested form may be a part): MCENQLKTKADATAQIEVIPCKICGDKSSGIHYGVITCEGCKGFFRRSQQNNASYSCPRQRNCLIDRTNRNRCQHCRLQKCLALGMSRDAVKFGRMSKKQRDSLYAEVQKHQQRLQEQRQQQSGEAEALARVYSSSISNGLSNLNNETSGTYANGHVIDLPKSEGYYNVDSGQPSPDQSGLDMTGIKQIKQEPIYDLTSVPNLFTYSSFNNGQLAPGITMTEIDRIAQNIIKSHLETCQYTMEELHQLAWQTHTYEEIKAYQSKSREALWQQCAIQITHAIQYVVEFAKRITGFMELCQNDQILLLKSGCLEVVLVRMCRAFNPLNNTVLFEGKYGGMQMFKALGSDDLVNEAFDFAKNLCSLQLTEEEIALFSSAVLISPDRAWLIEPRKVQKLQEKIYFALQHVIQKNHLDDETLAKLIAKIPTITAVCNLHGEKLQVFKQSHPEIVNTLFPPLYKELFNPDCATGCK
# Chain of Cellular tumor antigen p53 (Homo sapiens) (P04637 whole entry, looked up): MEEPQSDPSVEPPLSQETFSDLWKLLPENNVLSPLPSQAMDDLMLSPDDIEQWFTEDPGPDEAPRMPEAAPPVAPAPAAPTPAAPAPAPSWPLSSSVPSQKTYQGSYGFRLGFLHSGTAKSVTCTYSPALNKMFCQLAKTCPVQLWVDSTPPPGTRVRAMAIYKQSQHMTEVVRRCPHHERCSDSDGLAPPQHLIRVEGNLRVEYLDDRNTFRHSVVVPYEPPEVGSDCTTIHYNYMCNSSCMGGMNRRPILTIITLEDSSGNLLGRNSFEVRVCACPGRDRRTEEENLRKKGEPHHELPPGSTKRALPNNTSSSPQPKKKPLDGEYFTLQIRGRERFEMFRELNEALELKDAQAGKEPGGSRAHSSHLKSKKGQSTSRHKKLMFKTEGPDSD
# Chain of human Peroxisome Proliferator-activated Receptor delta (PPARd), PPARD (gene 5467) (Q03181 whole entry, looked up, the tested form may be a part): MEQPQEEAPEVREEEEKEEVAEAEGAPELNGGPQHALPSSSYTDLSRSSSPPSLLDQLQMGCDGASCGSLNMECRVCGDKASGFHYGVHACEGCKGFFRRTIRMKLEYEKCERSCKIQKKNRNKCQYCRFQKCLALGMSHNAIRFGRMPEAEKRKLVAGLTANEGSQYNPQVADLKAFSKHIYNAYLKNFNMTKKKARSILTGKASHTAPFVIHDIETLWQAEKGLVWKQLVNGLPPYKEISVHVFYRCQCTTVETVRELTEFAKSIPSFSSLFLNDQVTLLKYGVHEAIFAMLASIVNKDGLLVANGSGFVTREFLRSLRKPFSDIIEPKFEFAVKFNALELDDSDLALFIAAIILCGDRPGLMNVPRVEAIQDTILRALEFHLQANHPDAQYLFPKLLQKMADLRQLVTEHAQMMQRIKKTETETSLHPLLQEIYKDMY
# Chain of Hepatocyte nuclear factor 4-alpha (Homo sapiens) (P41235 whole entry, looked up, the tested form may be a part): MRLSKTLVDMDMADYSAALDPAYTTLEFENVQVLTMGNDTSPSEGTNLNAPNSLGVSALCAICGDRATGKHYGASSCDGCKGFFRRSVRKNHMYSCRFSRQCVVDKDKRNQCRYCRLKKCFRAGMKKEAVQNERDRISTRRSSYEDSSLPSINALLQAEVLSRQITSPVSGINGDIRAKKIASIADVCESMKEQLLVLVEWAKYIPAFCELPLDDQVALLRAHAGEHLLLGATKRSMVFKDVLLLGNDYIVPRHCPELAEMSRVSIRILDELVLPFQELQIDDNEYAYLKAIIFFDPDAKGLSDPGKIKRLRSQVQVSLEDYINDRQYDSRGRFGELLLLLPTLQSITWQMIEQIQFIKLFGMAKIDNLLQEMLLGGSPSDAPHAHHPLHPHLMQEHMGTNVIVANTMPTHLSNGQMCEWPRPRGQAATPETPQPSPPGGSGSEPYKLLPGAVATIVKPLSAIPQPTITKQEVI
# Chain of Bile acid receptor (Homo sapiens) (Q96RI1 whole entry, looked up): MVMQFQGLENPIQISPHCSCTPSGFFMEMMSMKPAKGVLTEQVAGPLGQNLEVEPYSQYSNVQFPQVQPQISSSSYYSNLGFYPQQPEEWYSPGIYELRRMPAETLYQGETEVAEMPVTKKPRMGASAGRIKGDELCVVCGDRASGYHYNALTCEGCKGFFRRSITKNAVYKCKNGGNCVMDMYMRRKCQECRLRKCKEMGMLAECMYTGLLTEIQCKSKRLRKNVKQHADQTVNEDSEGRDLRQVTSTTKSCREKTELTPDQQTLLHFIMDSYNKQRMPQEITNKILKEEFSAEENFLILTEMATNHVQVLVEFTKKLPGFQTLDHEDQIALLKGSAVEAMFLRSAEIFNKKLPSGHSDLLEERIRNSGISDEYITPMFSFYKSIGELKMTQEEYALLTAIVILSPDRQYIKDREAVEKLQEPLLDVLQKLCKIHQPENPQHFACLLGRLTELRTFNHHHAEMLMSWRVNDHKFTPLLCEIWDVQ
# Chain of Oxysterols receptor LXR-alpha (Homo sapiens) (Q13133 whole entry, looked up, the tested form may be a part): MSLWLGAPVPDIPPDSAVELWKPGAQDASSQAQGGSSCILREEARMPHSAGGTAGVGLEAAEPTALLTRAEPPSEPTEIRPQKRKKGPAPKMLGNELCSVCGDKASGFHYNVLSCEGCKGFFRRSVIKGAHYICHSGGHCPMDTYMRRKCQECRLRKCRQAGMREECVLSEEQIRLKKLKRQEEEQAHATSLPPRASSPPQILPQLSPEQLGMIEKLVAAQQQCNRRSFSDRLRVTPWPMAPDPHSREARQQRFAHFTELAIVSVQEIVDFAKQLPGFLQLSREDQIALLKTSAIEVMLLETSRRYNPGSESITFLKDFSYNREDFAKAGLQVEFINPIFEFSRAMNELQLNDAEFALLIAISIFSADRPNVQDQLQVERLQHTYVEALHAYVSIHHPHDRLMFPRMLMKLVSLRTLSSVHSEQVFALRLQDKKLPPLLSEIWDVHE
# Chain of Glucocorticoid receptor (Homo sapiens) (P04150 whole entry, looked up, the tested form may be a part): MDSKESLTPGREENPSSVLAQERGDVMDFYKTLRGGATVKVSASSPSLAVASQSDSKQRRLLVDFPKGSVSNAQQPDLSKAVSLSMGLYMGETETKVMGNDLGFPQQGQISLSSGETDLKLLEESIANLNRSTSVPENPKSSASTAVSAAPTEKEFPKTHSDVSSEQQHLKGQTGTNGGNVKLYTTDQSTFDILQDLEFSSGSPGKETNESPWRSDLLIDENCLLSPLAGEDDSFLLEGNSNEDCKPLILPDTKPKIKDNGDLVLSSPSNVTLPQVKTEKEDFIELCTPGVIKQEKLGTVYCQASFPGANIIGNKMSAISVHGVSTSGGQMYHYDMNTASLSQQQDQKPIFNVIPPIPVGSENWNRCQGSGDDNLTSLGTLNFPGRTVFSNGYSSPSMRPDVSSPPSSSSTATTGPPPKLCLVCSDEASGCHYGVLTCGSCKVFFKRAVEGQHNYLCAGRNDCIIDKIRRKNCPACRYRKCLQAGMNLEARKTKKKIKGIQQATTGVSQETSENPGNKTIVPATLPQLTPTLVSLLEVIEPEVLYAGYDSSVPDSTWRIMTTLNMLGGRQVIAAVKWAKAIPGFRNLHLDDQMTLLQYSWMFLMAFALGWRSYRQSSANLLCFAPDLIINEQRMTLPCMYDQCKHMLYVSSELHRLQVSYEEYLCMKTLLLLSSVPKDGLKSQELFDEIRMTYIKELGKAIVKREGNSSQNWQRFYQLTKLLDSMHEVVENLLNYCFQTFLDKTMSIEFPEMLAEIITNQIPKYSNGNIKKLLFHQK
smiles,measurement,setting,value
CN(N=O)c1ccccc1,outcome,[1],inactive
same,outcome,[2],inactive
same,outcome,[3],inactive
same,outcome,[4],inactive
same,outcome,[5],inactive
same,outcome,[6],inactive
O=c1[nH]c(Cl)c(Cl)cc1Cl,outcome,[2],inactive
same,outcome,[3],inactive
same,outcome,[4],inactive
same,outcome,[7],inactive
same,outcome,[6],inactive
same,outcome,[8],inactive
same,outcome,[9],inactive
same,outcome,[10],inactive
same,outcome,[11],inactive
same,outcome,[12],inactive
same,outcome,[13],inactive
same,outcome,[14],inactive
same,outcome,[15],inactive
N#Cc1cc(I)c(O)c(I)c1,outcome,[3],inactive
same,outcome,[16],inactive
same,outcome,[4],inactive
same,outcome,[17],inactive
same,AC50,[10],9.91 µM (active)
same,outcome,[11],inactive
same,AC50,[12],6.09 µM (active)
same,outcome,[13],inactive
same,AC50,[18],55.8 µM (active)
same,AC50,[14],13.9 µM (active)
Nc1ccc([N+](=O)[O-])cc1N,outcome,[19],inactive
same,outcome,[4],inactive
same,outcome,[5],inactive
same,outcome,[7],inactive
same,outcome,[6],inactive
same,outcome,[8],inactive
same,outcome,[9],inactive
same,outcome,[10],inactive
same,outcome,[11],inactive
same,outcome,[12],inactive
same,outcome,[14],inactive
same,AC50,[20],50 µM (active)
COC(C)(C)CCC[C@H](C)C/C=C/C(C)=C/C(=O)OC(C)C,outcome,[3],inactive
same,outcome,[19],inactive
same,outcome,[8],inactive
same,outcome,[17],inactive
same,outcome,[10],inactive
same,outcome,[11],inactive
same,outcome,[12],inactive
same,outcome,[13],inactive
same,outcome,[18],inactive
same,outcome,[14],inactive
same,AC50,[20],79.3 µM (active)
